# Measurements as given in PubChem BioAssay (EPA / NIEHS).
# Inconclusive results are not listed. The source made the active and inactive calls. Rule for the calls: active = hit-call score of the fitted dose curve at least 0.9, where 1 is the maximum; inconclusive = response in the unintended direction; inactive = score below 0.9.
# What was measured:
# [1] = biological target: human MAP Kinase-Activated Protein Kinase 2 (MAPKAPK2), MAPKAPK2 (gene 9261) (UniProt P49137); experiment: NVS_ENZ_hMAPKAPK2: NovaScreen (NVS) Enzymatic Assay for human MAP Kinase-Activated Protein Kinase 2 (MAPKAPK2) (AID 2283178)
# How it was run: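 Chemicals screened in duplicate at 25 uM, then to 50 uM top concentration in concentration-response, against recombinant human MAPKAPK2; substrate conversion read 1 hr post-dosing by fluorescence after electrophoretic mobility-shift separation, loss-of-signal relative to DMSO.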
# [2] = biological target: human Janus Kinase 2 (Jak2), JAK2 (gene 3717) (UniProt O60674); experiment: NVS_ENZ_hJak2: NovaScreen (NVS) Enzymatic Assay for human Janus Kinase 2 (Jak2) (AID 2283169)
# How it was run: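 Single-point duplicate screen at 25 uM, with hits run in concentration series to a 50 uM top dose. Substrate-product separation by mobility shift with fluorescence detection, 1 h post-dosing; DMSO baseline.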
# [3] = biological target: Mitogen-activated protein kinase 3 (Homo sapiens) (UniProt P27361); experiment: NVS_ENZ_hMAPK3: NovaScreen (NVS) Enzymatic Assay for human Mitogen-Activated Protein Kinase 3 (MAPK 3) (AID 2283177)
# How it was run: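 Chemicals were first tested in duplicate at 25 uM, with hits re-run as concentration series (max 50 uM). Recombinant enzyme activity, measured 1 h post-dose in a cell-free format, was read by fluorescence/mobility shift relative to DMSO.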
# [4] = biological target: human Matrix Metalloproteinase-2 (MMP2), MMP2 (gene 4313) (UniProt P08253); experiment: NVS_ENZ_hMMP2: NovaScreen (NVS) Enzymatic Assay for human Matrix Metalloproteinase-2 (MMP2) (AID 2283184)
# How it was run: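 Compounds first screened in duplicate at a single 25 uM, with actives followed up in concentration series. Recombinant human MMP2 cleaves a fluorogenic substrate; fluorescence taken at 1 h, inhibition fitted relative to DMSO.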
# [5] = biological target: human Matrix Metalloproteinase-3 (MMP3), MMP3 (gene 4314) (UniProt P08254); experiment: NVS_ENZ_hMMP3: NovaScreen (NVS) Enzymatic Assay for human Matrix Metalloproteinase-3 (MMP3) (AID 2283185)
# How it was run: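 Fluorescent substrate turnover by recombinant MMP3 read after 1 h, signal loss scored against DMSO. Compounds first run in duplicate at 25 uM single dose, then actives confirmed by concentration series.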
# [6] = biological target: Collagenase 3 (Homo sapiens) (UniProt P45452); experiment: NVS_ENZ_hMMP13: NovaScreen (NVS) Enzymatic Assay for human Matrix Metalloproteinase-13 (MMP13) (AID 2283182)
# How it was run: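 Recombinant MMP13 cleaving fluorescent substrate, cell-free, measured 1 h after dosing. Primary duplicate screen at 25 uM; actives tested in concentration-response up to 50 uM; loss of signal relative to DMSO.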
# [7] = biological target: human c-Jun N-terminal Kinases (JNK2), MAPK9 (gene 5601) (UniProt P45984); experiment: NVS_ENZ_hJNK2: NovaScreen (NVS) Enzymatic Assay for human c-Jun N-terminal Kinases (JNK2) (AID 2283171)
# Method: NVS_ENZ_hJNK2 is a biochemical, single-readout assay that uses extracted gene-proteins in a cell-free assay. Measurements were taken 1 hour after chemical dosing in a 384-well plate.NVS_ENZ_hJNK2 is one of one assay component(s) measured or calculated from the NVS_ENZ_hJNK2 assay. It is designed to make measurements of enzyme activity, a form of enzyme reporter, as detected with fluorescence intensity signals by Fluorescence and electrophoretic mobility shift technology.Data from the assay component NVS_ENZ_hJNK2 was analyzed into 1 assay endpoint. This assay endpoint, NVS_ENZ_hJNK2, was analyzed in the positive analysis fitting direction relative to DMSO as the negative control and baseline of activity. Using a type of enzyme reporter, loss-of-signal activity can be used to understand changes in the enzymatic activity as they relate to the gene MAPK9. Furthermore, this assay endpoint can be referred to as a primary readout, because this assay has produced multiple assay endpoints where this one serves a enzymatic activity function. To generalize the intended target to other relatable targets, this assay endpoint is annotated to the kinase intended target family, where the subfamily is serine/threonine kinase. […]
# Sequence of Mitogen-activated protein kinase 3 (Homo sapiens) (P27361 whole entry, looked up): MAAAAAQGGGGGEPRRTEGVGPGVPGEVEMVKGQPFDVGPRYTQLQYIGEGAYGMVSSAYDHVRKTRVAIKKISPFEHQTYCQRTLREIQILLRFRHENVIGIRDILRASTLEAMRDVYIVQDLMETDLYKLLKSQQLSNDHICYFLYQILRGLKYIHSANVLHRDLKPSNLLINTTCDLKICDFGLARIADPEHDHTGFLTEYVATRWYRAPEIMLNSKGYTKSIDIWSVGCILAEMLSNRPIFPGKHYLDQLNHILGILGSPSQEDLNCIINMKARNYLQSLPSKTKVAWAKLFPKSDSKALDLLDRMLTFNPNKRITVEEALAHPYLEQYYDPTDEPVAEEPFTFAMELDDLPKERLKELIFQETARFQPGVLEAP
# Sequence of human MAP Kinase-Activated Protein Kinase 2 (MAPKAPK2), MAPKAPK2 (gene 9261) (P49137 whole entry, looked up): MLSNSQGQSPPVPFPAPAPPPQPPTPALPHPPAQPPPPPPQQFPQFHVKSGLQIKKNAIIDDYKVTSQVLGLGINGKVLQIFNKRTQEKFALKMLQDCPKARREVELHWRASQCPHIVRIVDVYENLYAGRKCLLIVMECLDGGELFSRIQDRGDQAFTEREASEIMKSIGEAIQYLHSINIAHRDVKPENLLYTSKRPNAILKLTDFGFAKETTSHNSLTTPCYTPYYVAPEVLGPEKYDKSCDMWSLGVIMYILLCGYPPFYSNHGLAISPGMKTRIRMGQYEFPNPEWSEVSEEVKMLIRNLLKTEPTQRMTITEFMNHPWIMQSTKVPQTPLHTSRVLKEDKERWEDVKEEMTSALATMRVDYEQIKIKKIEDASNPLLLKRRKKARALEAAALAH
# Sequence of human Matrix Metalloproteinase-3 (MMP3), MMP3 (gene 4314) (P08254 whole entry, looked up): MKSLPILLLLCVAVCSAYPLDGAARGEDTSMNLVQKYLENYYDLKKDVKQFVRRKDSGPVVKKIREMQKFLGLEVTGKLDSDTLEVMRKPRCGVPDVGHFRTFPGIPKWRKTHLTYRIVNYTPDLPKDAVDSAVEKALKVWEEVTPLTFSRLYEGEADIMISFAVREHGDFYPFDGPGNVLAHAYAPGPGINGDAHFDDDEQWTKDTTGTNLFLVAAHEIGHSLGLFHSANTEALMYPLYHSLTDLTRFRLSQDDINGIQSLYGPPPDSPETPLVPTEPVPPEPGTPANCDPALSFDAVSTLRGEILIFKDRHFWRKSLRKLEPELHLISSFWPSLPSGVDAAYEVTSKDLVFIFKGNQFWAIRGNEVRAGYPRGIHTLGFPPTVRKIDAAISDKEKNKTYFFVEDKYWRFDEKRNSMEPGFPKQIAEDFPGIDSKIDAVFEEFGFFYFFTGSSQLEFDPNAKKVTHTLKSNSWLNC
# Sequence of human Matrix Metalloproteinase-2 (MMP2), MMP2 (gene 4313) (P08253 whole entry, looked up): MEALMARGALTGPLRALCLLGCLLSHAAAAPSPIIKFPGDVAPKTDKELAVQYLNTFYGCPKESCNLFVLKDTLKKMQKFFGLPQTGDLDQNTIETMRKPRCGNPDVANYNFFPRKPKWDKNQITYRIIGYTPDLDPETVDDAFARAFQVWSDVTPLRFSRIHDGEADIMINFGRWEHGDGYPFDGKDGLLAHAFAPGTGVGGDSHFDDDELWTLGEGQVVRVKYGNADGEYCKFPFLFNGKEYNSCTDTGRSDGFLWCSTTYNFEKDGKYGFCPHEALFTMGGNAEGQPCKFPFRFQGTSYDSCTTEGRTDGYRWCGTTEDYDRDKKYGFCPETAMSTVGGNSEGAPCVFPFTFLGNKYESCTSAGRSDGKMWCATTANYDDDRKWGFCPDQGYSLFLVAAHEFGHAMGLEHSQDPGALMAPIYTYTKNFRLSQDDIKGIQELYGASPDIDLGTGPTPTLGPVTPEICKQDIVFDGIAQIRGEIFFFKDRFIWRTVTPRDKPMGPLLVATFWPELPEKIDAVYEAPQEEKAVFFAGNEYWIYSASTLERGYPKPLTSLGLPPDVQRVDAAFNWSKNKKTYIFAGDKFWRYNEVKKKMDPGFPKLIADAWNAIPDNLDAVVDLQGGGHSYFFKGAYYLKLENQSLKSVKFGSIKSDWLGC
# Sequence of human Janus Kinase 2 (Jak2), JAK2 (gene 3717) (O60674 whole entry, looked up): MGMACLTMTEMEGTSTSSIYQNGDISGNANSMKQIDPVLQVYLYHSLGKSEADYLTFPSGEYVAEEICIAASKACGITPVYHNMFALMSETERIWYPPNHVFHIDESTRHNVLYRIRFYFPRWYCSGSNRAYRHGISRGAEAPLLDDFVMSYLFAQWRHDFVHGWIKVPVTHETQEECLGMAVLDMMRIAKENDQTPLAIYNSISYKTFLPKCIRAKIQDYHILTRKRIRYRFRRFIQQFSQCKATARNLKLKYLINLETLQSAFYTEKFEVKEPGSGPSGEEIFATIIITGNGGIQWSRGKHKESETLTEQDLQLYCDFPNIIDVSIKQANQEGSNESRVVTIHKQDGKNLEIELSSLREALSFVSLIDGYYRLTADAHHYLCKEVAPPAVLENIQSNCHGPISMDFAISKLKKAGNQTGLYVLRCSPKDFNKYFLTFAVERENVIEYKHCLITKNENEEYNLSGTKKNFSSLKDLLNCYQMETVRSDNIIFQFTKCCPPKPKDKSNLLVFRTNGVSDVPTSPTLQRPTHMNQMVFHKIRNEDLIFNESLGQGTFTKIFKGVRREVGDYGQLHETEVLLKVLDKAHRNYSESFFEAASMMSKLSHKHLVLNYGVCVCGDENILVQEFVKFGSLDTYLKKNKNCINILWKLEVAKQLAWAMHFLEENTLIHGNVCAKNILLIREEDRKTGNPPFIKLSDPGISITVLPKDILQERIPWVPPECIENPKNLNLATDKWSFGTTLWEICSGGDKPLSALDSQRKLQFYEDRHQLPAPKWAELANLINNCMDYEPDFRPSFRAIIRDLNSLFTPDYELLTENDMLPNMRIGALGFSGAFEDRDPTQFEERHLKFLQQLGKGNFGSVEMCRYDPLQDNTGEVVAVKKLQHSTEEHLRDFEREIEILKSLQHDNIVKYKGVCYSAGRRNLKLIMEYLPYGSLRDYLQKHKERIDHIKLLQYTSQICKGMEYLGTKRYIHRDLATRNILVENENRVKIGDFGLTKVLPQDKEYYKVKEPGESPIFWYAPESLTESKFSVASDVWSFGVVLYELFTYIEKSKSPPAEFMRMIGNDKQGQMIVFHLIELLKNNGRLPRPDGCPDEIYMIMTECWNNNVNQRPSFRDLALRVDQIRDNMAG
# Sequence of human c-Jun N-terminal Kinases (JNK2), MAPK9 (gene 5601) (P45984 whole entry, looked up): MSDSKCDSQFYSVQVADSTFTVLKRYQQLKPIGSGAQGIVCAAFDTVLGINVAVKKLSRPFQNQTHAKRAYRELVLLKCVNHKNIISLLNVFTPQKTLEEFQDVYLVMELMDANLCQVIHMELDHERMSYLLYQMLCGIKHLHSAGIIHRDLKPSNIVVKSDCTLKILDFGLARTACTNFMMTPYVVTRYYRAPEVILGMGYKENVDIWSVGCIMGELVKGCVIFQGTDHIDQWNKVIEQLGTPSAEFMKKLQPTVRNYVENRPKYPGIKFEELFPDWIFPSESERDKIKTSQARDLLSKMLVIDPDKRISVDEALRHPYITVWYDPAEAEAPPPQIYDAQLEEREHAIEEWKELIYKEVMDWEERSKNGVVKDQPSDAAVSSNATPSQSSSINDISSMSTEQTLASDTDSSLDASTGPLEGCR
smiles,measurement,setting,value
c1ccc2cc3ccccc3cc2c1,outcome,[1],inactive
O=C(O)c1ccc2c(c1)nc(C(=O)NC1CCN(C3CC3)CC1)n2Cc1cc(-c2ccc(Cl)s2)on1,outcome,[2],inactive
same,outcome,[3],inactive
OC[C@H]1O[C@@](CO)(O[C@H]2O[C@H](CO)[C@@H](O)[C@H](O)[C@H]2O)[C@@H](O)[C@@H]1O,outcome,[4],inactive
CCCCOC(=O)c1ccccc1,outcome,[5],inactive
O=c1[nH]cnc2c1ncn2[C@H]1CC[C@@H](CO)O1,outcome,[3],inactive
CCCCCCCC/C=C\CCCCCCCC(=O)OC[C@@H](O)[C@H]1OC[C@H](O)[C@H]1O,outcome,[3],inactive
c1ccc2c(c1)-c1cccc3c1c-2cc1ccccc13,outcome,[1],inactive
COc1cc2c(c(OC)c1OC)-c1ccc(OC)c(=O)cc1[C@@H](NC(C)=O)CC2,AC50,[6],25.7 µM (active)
same,outcome,[5],inactive
CCCC(CCC)C(=O)O,outcome,[7],inactive
same,outcome,[3],inactive
NNC(=O)c1ccncc1,outcome,[1],inactive
